{
  "source": "PubChem BioAssay AID1159580",
  "about": "(chemical genetic matrix, 2015)",
  "experiment": "chemical genetic growth profiling, strain panel (AID 1159580);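 also: tested at 20 µM; growth read once vehicle control cultures reached saturation at 30 °C; 1 = growth at the plate median or of vehicle wells; lower values mean less growth of the strain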",
  "conditions": "growth OD",
  "note": "In all, about 5,500 compounds went through this assay and about 2,000 (36%) were called active. Roughly 18% stayed inconclusive and do not appear here. This is one part of the list. Unmarked numbers belong to inactive results. Rule as the data show it: active = normalized growth mostly below about 0.91 (no sharp cut-off); inconclusive = no clear call, values can overlap the other calls; inactive = mostly above about 0.92.",
  "data": [
    {"smiles": "C#C[C@]1(O)CCC2C3CCC4=Cc5oncc5C[C@]4(C)C3CC[C@@]21C", "note": "(some centres not stated)", "values": [
      {"measurement": "normalized growth", "setting": "S. cerevisiae deletion strains, locus YJR066W, strain TOR1, active compounds read low", "value": 0.956},
      {"measurement": "normalized growth", "setting": "S. cerevisiae deletion strains, locus YKL009W, strain mrt4, active compounds read low", "value": 0.954},
      {"measurement": "normalized growth", "setting": "S. cerevisiae deletion strains, locus YKL068W, active compounds read low", "value": "0.922 (active)"},
      {"measurement": "normalized growth", "setting": "S. cerevisiae deletion strains, locus YKL085W, strain MDH1 (second series), active compounds read low", "value": "0.889 (active)"},
      {"measurement": "normalized growth", "setting": "S. cerevisiae deletion strains, locus YKL085W, strain MDH1, active compounds read low", "value": "0.889 (active)"},
      {"measurement": "normalized growth", "setting": "S. cerevisiae deletion strains, locus YKL160W, strain elf1, active compounds read low", "value": 0.925},
      {"measurement": "normalized growth", "setting": "S. cerevisiae deletion strains, locus YKR001C, strain vps1, active compounds read low", "value": "0.831 (active)"},
      {"measurement": "normalized growth", "setting": "S. cerevisiae deletion strains, locus YKR026C, strain gcn3, active compounds read low", "value": 0.948},
      {"measurement": "normalized growth", "setting": "S. cerevisiae deletion strains, locus YKR091W, strain srl3, active compounds read low", "value": 0.964},
      {"measurement": "normalized growth", "setting": "S. cerevisiae deletion strains, locus YLL001W, strain dnm1, active compounds read low", "value": 0.921},
      {"measurement": "normalized growth", "setting": "S. cerevisiae deletion strains, locus YLL026W, active compounds read low", "value": 0.94},
      {"measurement": "normalized growth", "setting": "S. cerevisiae deletion strains, locus YLL041C, strain sdh2, active compounds read low", "value": 0.961},
      {"measurement": "normalized growth", "setting": "S. cerevisiae deletion strains, locus YLR027C, strain aat2, active compounds read low", "value": "0.911 (active)"},
      {"measurement": "normalized growth", "setting": "S. cerevisiae deletion strains, locus YLR039C, strain RIC1, active compounds read low", "value": "0.574 (active)"},
      {"measurement": "normalized growth", "setting": "S. cerevisiae deletion strains, locus YLR058C, strain SHM2, active compounds read low", "value": 0.898},
      {"measurement": "normalized growth", "setting": "S. cerevisiae deletion strains, locus YLR102C, strain apc9, active compounds read low", "value": 0.949},
      {"measurement": "normalized growth", "setting": "S. cerevisiae deletion strains, locus YLR113W, strain HOG1, active compounds read low", "value": 0.95},
      {"measurement": "normalized growth", "setting": "S. cerevisiae deletion strains, locus YLR221C, strain rsa3, active compounds read low", "value": 0.957},
      {"measurement": "normalized growth", "setting": "S. cerevisiae deletion strains, locus YLR258W, strain gsy2, active compounds read low", "value": 0.955},
      {"measurement": "normalized growth", "setting": "S. cerevisiae deletion strains, locus YLR262C, strain YPT6 (second series), active compounds read low", "value": "0.792 (active)"},
      {"measurement": "normalized growth", "setting": "S. cerevisiae deletion strains, locus YLR262C, strain YPT6, active compounds read low", "value": "0.565 (active)"},
      {"measurement": "normalized growth", "setting": "S. cerevisiae deletion strains, locus YLR268W, strain sec22, active compounds read low", "value": "0.838 (active)"},
      {"measurement": "normalized growth", "setting": "S. cerevisiae deletion strains, locus YLR320W, strain mms22, active compounds read low", "value": 0.914},
      {"measurement": "normalized growth", "setting": "S. cerevisiae deletion strains, locus YLR330W, strain CHS5, active compounds read low", "value": "0.902 (active)"},
      {"measurement": "normalized growth", "setting": "S. cerevisiae deletion strains, locus YLR342W, strain FKS1 (second series), active compounds read low", "value": 0.926},
      {"measurement": "normalized growth", "setting": "S. cerevisiae deletion strains, locus YLR342W, strain FKS1, active compounds read low", "value": "0.875 (active)"},
      {"measurement": "normalized growth", "setting": "S. cerevisiae deletion strains, locus YLR357W, strain rsc2, active compounds read low", "value": 0.944},
      {"measurement": "normalized growth", "setting": "S. cerevisiae deletion strains, locus YLR370C, strain arc18, active compounds read low", "value": 0.975},
      {"measurement": "normalized growth", "setting": "S. cerevisiae deletion strains, locus YLR371W, strain rom2, active compounds read low", "value": "0.852 (active)"},
      {"measurement": "normalized growth", "setting": "S. cerevisiae deletion strains, locus YLR384C, strain iki3, active compounds read low", "value": 0.958},
      {"measurement": "normalized growth", "setting": "S. cerevisiae deletion strains, locus YLR418C, strain cdc73, active compounds read low", "value": "0.645 (active)"},
      {"measurement": "normalized growth", "setting": "S. cerevisiae deletion strains, locus YML016C, strain PPZ1, active compounds read low", "value": 0.935},
      {"measurement": "normalized growth", "setting": "S. cerevisiae deletion strains, locus YML032C, strain rad52, active compounds read low", "value": 0.928},
      {"measurement": "normalized growth", "setting": "S. cerevisiae deletion strains, locus YML120C, strain ndi1, active compounds read low", "value": 0.924},
      {"measurement": "normalized growth", "setting": "S. cerevisiae deletion strains, locus YML124C, strain tub3, active compounds read low", "value": "0.92 (active)"},
      {"measurement": "normalized growth", "setting": "S. cerevisiae deletion strains, locus YMR058W, strain fet3, active compounds read low", "value": 0.938},
      {"measurement": "normalized growth", "setting": "S. cerevisiae deletion strains, locus YMR078C, strain ctf18, active compounds read low", "value": 0.923},
      {"measurement": "normalized growth", "setting": "S. cerevisiae deletion strains, locus YMR125W, strain sto1, active compounds read low", "value": 0.94},
      {"measurement": "normalized growth", "setting": "S. cerevisiae deletion strains, locus YMR129W, active compounds read low", "value": 0.959},
      {"measurement": "normalized growth", "setting": "S. cerevisiae deletion strains, locus YMR205C, strain PFK2, active compounds read low", "value": 0.92},
      {"measurement": "normalized growth", "setting": "S. cerevisiae deletion strains, locus YMR223W, strain ubp8, active compounds read low", "value": 0.953},
      {"measurement": "normalized growth", "setting": "S. cerevisiae deletion strains, locus YMR231W, strain pep5, active compounds read low", "value": 0.965},
      {"measurement": "normalized growth", "setting": "S. cerevisiae deletion strains, locus YMR263W, strain SAP30, active compounds read low", "value": 0.926},
      {"measurement": "normalized growth", "setting": "S. cerevisiae deletion strains, locus YMR307W, strain GAS1, active compounds read low", "value": 0.73},
      {"measurement": "normalized growth", "setting": "S. cerevisiae deletion strains, locus YNL067W, strain RPL9B, active compounds read low", "value": 0.927},
      {"measurement": "normalized growth", "setting": "S. cerevisiae deletion strains, locus YNL071W, strain lat1, active compounds read low", "value": "0.841 (active)"},
      {"measurement": "normalized growth", "setting": "S. cerevisiae deletion strains, locus YNL183C, strain NPR1, active compounds read low", "value": 0.95},
      {"measurement": "normalized growth", "setting": "S. cerevisiae deletion strains, locus YNL209W, strain ssb2, active compounds read low", "value": 0.991},
      {"measurement": "normalized growth", "setting": "S. cerevisiae deletion strains, locus YNL233W, strain BNI4, active compounds read low", "value": "0.843 (active)"},
      {"measurement": "normalized growth", "setting": "S. cerevisiae deletion strains, locus YNL248C, strain rpa49, active compounds read low", "value": 0.982},
      {"measurement": "normalized growth", "setting": "S. cerevisiae deletion strains, locus YNL250W, strain rad50, active compounds read low", "value": 0.928},
      {"measurement": "normalized growth", "setting": "S. cerevisiae deletion strains, locus YNL271C, strain bni1, active compounds read low", "value": "0.908 (active)"},
      {"measurement": "normalized growth", "setting": "S. cerevisiae deletion strains, locus YNL298W, strain CLA4, active compounds read low", "value": 0.953},
      {"measurement": "normalized growth", "setting": "S. cerevisiae deletion strains, locus YNL307C, strain MCK1, active compounds read low", "value": "0.759 (active)"},
      {"measurement": "normalized growth", "setting": "S. cerevisiae deletion strains, locus YNL322C, strain KRE1 (second series), active compounds read low", "value": 0.945},
      {"measurement": "normalized growth", "setting": "S. cerevisiae deletion strains, locus YNR049C, strain mso1, active compounds read low", "value": 0.961},
      {"measurement": "normalized growth", "setting": "S. cerevisiae deletion strains, locus YNR052C, strain pop2, active compounds read low", "value": 0.956},
      {"measurement": "normalized growth", "setting": "S. cerevisiae deletion strains, locus YOL012C, strain htz1", "value": 0.535},
      {"measurement": "normalized growth", "setting": "S. cerevisiae deletion strains, locus YOL147C, strain pex11, active compounds read low", "value": "0.899 (active)"},
      {"measurement": "normalized growth", "setting": "S. cerevisiae deletion strains, locus YOR001W, strain rrp6, active compounds read low", "value": 0.972},
      {"measurement": "normalized growth", "setting": "S. cerevisiae deletion strains, locus YOR061W, strain CKA2, active compounds read low", "value": 0.904},
      {"measurement": "normalized growth", "setting": "S. cerevisiae deletion strains, locus YOR069W, strain VPS5, active compounds read low", "value": 0.955},
      {"measurement": "normalized growth", "setting": "S. cerevisiae deletion strains, locus YOR070C, strain gyp1, active compounds read low", "value": 0.975},
      {"measurement": "normalized growth", "setting": "S. cerevisiae deletion strains, locus YOR080W, strain dia2, active compounds read low", "value": 0.957},
      {"measurement": "normalized growth", "setting": "S. cerevisiae deletion strains, locus YOR083W, strain WHI5, active compounds read low", "value": 0.941},
      {"measurement": "normalized growth", "setting": "S. cerevisiae deletion strains, locus YOR106W, strain vam3, active compounds read low", "value": 0.963},
      {"measurement": "normalized growth", "setting": "S. cerevisiae deletion strains, locus YOR136W, strain idh2, active compounds read low", "value": 0.922},
      {"measurement": "normalized growth", "setting": "S. cerevisiae deletion strains, locus YOR144C, strain elg1, active compounds read low", "value": "0.914 (active)"},
      {"measurement": "normalized growth", "setting": "S. cerevisiae deletion strains, locus YOR184W, strain ser1, active compounds read low", "value": "0.59 (active)"},
      {"measurement": "normalized growth", "setting": "S. cerevisiae deletion strains, locus YOR231W, strain MKK1, active compounds read low", "value": 0.988},
      {"measurement": "normalized growth", "setting": "S. cerevisiae deletion strains, locus YOR265W, strain rbl2, active compounds read low", "value": 0.966},
      {"measurement": "normalized growth", "setting": "S. cerevisiae deletion strains, locus YOR270C, strain vph1, active compounds read low", "value": 0.824},
      {"measurement": "normalized growth", "setting": "S. cerevisiae deletion strains, locus YOR290C, strain snf2, active compounds read low", "value": 1},
      {"measurement": "normalized growth", "setting": "S. cerevisiae deletion strains, locus YOR316C, strain cot1, active compounds read low", "value": 0.925},
      {"measurement": "normalized growth", "setting": "S. cerevisiae deletion strains, locus YPL051W, strain arl3, active compounds read low", "value": 0.945},
      {"measurement": "normalized growth", "setting": "S. cerevisiae deletion strains, locus YPL055C, strain LGE1, active compounds read low", "value": "0.75 (active)"},
      {"measurement": "normalized growth", "setting": "S. cerevisiae deletion strains, locus YPL078C, strain atp4, active compounds read low", "value": 0.902},
      {"measurement": "normalized growth", "setting": "S. cerevisiae deletion strains, locus YPL106C, strain sse1, active compounds read low", "value": 0.984},
      {"measurement": "normalized growth", "setting": "S. cerevisiae deletion strains, locus YPL240C, strain hsp82, active compounds read low", "value": 0.967},
      {"measurement": "normalized growth", "setting": "S. cerevisiae deletion strains, locus YPL241C, strain CIN2, active compounds read low", "value": 0.931},
      {"measurement": "normalized growth", "setting": "S. cerevisiae deletion strains, locus YPL256C, strain CLN2, active compounds read low", "value": 0.975},
      {"measurement": "normalized growth", "setting": "S. cerevisiae deletion strains, locus YPR119W, strain clb2, active compounds read low", "value": "0.915 (active)"},
      {"measurement": "normalized growth", "setting": "S. cerevisiae deletion strains, locus YPR141C, strain kar3, active compounds read low", "value": "0.895 (active)"},
      {"measurement": "normalized growth", "setting": "S. cerevisiae deletion strains, locus YPR163C, strain tif3, active compounds read low", "value": "0.877 (active)"},
      {"measurement": "normalized growth", "setting": "S. cerevisiae deletion strains, locus YPR167C, strain met16, active compounds read low", "value": 0.926},
      {"measurement": "normalized growth", "setting": "S. cerevisiae deletion strains, strain wtn01, active compounds read low", "value": "0.887 (active)"},
      {"measurement": "normalized growth", "setting": "S. cerevisiae strains, strain wild type, active compounds read low", "value": 0.911}
    ]}
  ]
}
